The values below come from PubChem BioAssay (Tox21).

Each structure is given as a SMILES string. “And” between values parts separate entries of the source, which are not always exact repeats. Identical values can stand only once. Inconclusive results are not listed. A call without a number means that no potency is given here. Some structures have more than one record in an assay (separate samples or runs), and their calls can disagree. The source made the active and inactive calls. Calls come from the whole dose curve.
Potency is the fitted concentration of half-maximal effect.

The nature of this experiment: qHTS assay to identify small molecule antagonists of the sonic hedgehog signaling (Shh) pathway (AID 1259369). Note: nearly all actives have a fitted effect of over 45% in size. The settings on record: NIH/3T3 Gli1-Luc reporter, Shh antagonist, luminescence 24 h; series mostly up to 92.4 µM; activity change, negative = inhibition: at the top concentration. An excerpt: U.S. Tox21 Program National Center for Advancing Translational Sciences [NCATS] NIH Chemical Genomics Center [NCGC] U.S. Environmental Protection Agency [EPA] National Institutes of Environmental Health Sciences [NIEHS] National Toxicology Program [NTP] U.S. Food and Drug Administration [FDA] Tox21 Assay Overview: The sonic hedgehog (Shh) pathway is essential for normal embryonic development. Dysregulation of the Shh pathway can cause severe developmental defects in organs. Therefore chemicals that interfere with the pathway are potential developmental toxicants. A cell line designated 3T3Gli1-Luc (DMB/OARSA/CFSAN/FDA, Laurel, MD), a NIH/3T3 derived clone containing stably integrated Gli1-Luc reporter is used to detect chemical interference of the Shh pathway, by changes in the expression of the firefly Luc gene under the control of the Gli1 transcriptional response element. This cell line was used to screen Tox21 libraries for identifying and prioritizing the potential developmental toxicants that interfere Shh pathway. Conditioned medium-stimulated mode was used to screen for chemicals inhibiting Shh signaling.
Tox21 Assay Protocol Summary: 3T3 Gli1-Luc cells were dispensed at 2,000 per well in 5uL of culture medium into white solid bottom 1536-well plates (Greiner Bio-One, Monroe, NC) using a Multidrop Combi (Thermo Scientific, Waltham, MA) dispenser. The assay plates were incubated at 37 C and 5% CO2 for 4hr, and then 23nL of compounds dissolved in DMSO and positive control were transferred using a Pintool station (Wako, San Diego, CA). The compound transfer was followed by the addition of 1ul conditioned medium or assay buffer using two separate tips of Flying Reagent Dispenser (FRD, Aurora Discovery, San Diego, CA). The assay plates were incubated at 37C and 5% CO2 for 24hr. For luciferase read, 4uL of Amplite Luciferase reporter gene assay reagent (AAT Bioquest, Inc. Sunnyvale, CA) was added to each well of the assay plates using FRD and incubated at room temperature for 30min. The luminescence signal was measured using a ViewLux plate reader (Perkin Elmer, Shelton, CT).
On the technique in general: Quantitative high-throughput screening tests each substance at several concentrations.
Turning to `O=S1(=O)CCCO1`, the “activity change, negative = inhibition” value was 25.8% (inactive).

In the case of `CC1=CC(C)(C)Nc2ccccc21`, the Potency entry was “inactive”.

On to `CC(C)[N+](C)(CCOC(=O)C1c2ccccc2Oc2ccccc21)C(C)C`, for which the “activity change, negative = inhibition” value is -3.12% [at 42.5 µM] (inactive).

`NCCN`: the “activity change, negative = inhibition” value was -9.78% (inactive).

As to `C1CN(SSN2CCOCC2)CCO1`, the Potency was 12.1 µM (active) and 24.3 µM (active).

For `C=CN1CCCC1=O`, the “activity change, negative = inhibition” value was 9.09% (inactive).

With `CNC[C@H](O)c1ccc(O)c(O)c1`, the activity change, negative = inhibition was -2.86% [at 19 µM] (inactive) and the Potency was 17.2 µM (active).

Take `C=CC(=O)OCCCC`: the Potency result was “inactive”.

In the case of `FC(F)(F)C(Cl)Br` (stereo not given), the Potency result was “inactive”.

As to `Cc1ccc(C)c(O)c1`, the Potency result was “inactive”.

In the case of `OC[C@@H](O)[C@@H](O[C@@H]1O[C@H](CO)[C@H](O)[C@H](O)[C@H]1O)[C@H](O)[C@@H](O)CO`, the Potency entry was “inactive”.

Consider `[O-]/[N+](=N\O)c1ccccc1`, for which the Potency entry was “inactive”.

On to `COC(=O)CC(=O)OC`, for which the Potency entry was “inactive”.

For the compound `Cc1ccc(S(=O)(=O)O)cc1C`, the Potency entry was “inactive”.

As for `CCOC(=O)C(C)Oc1ccc(Oc2cnc3cc(Cl)ccc3n2)cc1` (stereo not given), the “activity change, negative = inhibition” value is -3.99% (inactive).

In the case of `Brc1nc2ccccc2s1`, the Potency entry is “inactive”.

With `O=Cc1ccccc1C=O`, the Potency was 2.43 µM (active) and inactive.

As for `Oc1ccc(C(c2ccc(O)cc2)C(Cl)(Cl)Cl)cc1`, the Potency is 9.65 µM (active).

Take `O=C(O)c1cc(=O)[nH]c(=O)[nH]1`: the Potency result is “inactive and 13.3 µM (active)”.

Take `C[N+](C)(C)CCO`: the “activity change, negative = inhibition” value is 25.1% (inactive).

Regarding `Cc1ccc(S(=O)(=O)NCl)cc1`, the Potency entry was “inactive”.

As for `CC(=O)Oc1c(C)c(C)c2c(c1C)CC[C@@](C)(CCC[C@H](C)CCC[C@H](C)CCCC(C)C)O2`, the Potency result was “inactive”.

Turning to `NCCS(=O)(=O)O`, the “activity change, negative = inhibition” value was 23.3% [at 42.5 µM] (inactive).

For `CC/C=C\C/C=C\C/C=C\CCCCCCCC(=O)O`, the Potency result was “inactive and 43.3 µM (active)”.

On to `CCCCCC=O`, for which the Potency entry was “inactive”.

For `C1COCCN1`, the Potency entry was “inactive”.

In the case of `CCC(=O)O[C@H]1[C@H](O[C@@H]2[C@@H](C)[C@H](O[C@H]3C[C@@](C)(OC)[C@@H](O)[C@H](C)O3)[C@@H](C)C(=O)O[C@H](CC)[C@@](C)(O)[C@H](O)[C@@H](C)C(=O)[C@H](C)C[C@@]2(C)O)O[C@H](C)C[C@@H]1N(C)C`, the Potency was 16.1 µM (active) and inactive.

`O=C(O)COCCN1CCN(C(c2ccccc2)c2ccc(Cl)cc2)CC1` (stereo not given): the Potency result is “inactive”.

Take `O=C(O)c1ccc(O)cc1`: the Potency entry is “inactive”.

Regarding `CC(=O)Nc1ccc2c(c1)Cc1cc(NC(C)=O)ccc1-2`, the Potency result is “inactive”.

Consider `c1ccc2c(c1)ccc1cc3c(ccc4ccccc43)cc12`, for which the Potency entry was “inactive”.

Regarding `OC[C@H]1O[C@@H]2O[C@H]3[C@H](O)[C@@H](O)[C@@H](O[C@H]4[C@H](O)[C@@H](O)[C@@H](O[C@H]5[C@H](O)[C@@H](O)[C@@H](O[C@H]6[C@H](O)[C@@H](O)[C@@H](O[C@H]7[C@H](O)[C@@H](O)[C@@H](O[C@H]1[C@H](O)[C@H]2O)O[C@@H]7CO)O[C@@H]6CO)O[C@@H]5CO)O[C@@H]4CO)O[C@@H]3CO`, the Potency result was “inactive and 9.13 µM (active)”.

`CCCCCCCCCCCCO`: the Potency entry is “inactive and 60.4 µM (active)”.

Turning to `O=[Se](O)O`, the Potency entry was “inactive”.

Take `O=C(CCCN1CCC(O)(c2ccc(Cl)cc2)CC1)c1ccc(F)cc1`: the “activity change, negative = inhibition” value was -18.7% (inactive).

On to `C=CC(C)(O)CCC=C(C)C` (stereo not given), for which the Potency result was “inactive”.

For the compound `C[C@]12CC[C@@H]3c4ccc(O)cc4CC[C@H]3[C@@H]1CC[C@H]2O`, the Potency is 4.94 µM (active) and 4.86 µM (active).

With `Cc1ccc(C(C)(C)C)c(O)c1`, the “activity change, negative = inhibition” value is -11.2% (inactive).

For `CCCN1C=CN(C)C1`, the Potency result is “inactive”.
